# Results filed as inconclusive are left out. Calls of active or inactive are those of the source. The calls were made as follows, unless noted: active = hit-call score of the fitted dose curve at least 0.9, where 1 is the maximum; inactive = score below 0.9. Peptide text beside a SMILES is read from it.
# Key:
# [1] = system: Brachyury (BRA) Protein Expression, Deisenroth Lab, TBXT (gene 6862); test: CCTE_Deisenroth_DEVTOX-GLR_legacy_Bra: (Legacy) CCTE's DevTox GLR-Endo Assay Evaluation of Brachyury (BRA) Protein Expression, Deisenroth Lab (AID 2284329)
# Procedure, shortened: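 RUES2-GLR human pluripotent cells differentiated 48 h with two 24-h-interval chemical exposures (1 nM - 200 uM, 10 points); fixed, nuclear-stained, imaged. Bra+ cell percentage (intensity 5x BMAD above pluripotent control median) fitted relative to 0.2% DMSO.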
# [2] = CCTE_Deisenroth_DEVTOX-GLR_legacy_CellCount: (Legacy) Viability Assessment in CCTE's DevTox GLR-Endo Assay, Deisenroth Lab (AID 2284331); details: actives raise or lower the signal
# Procedure, shortened: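 Human pluripotent RUES2-GLR cells differentiated 48 h with two 24-h-interval exposures, 10-point 1 nM–200 uM series, 0.2% DMSO. Fixed nuclei counted by high-content imaging (5 fields/well); bidirectional fit vs DMSO, n≥4.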
# [3] = system: SRY-box transcription factor 17 (SOX17) Protein Expression, Deisenroth Lab, SOX17 (gene 64321); test: CCTE_Deisenroth_DEVTOX-GLR_legacy_Sox17: (Legacy) CCTE's DevTox GLR-Endo Assay Evaluation of SRY-box transcription factor 17 (SOX17) Protein Expression, Deisenroth Lab (AID 2284341); details: actives raise or lower the signal
# Procedure, shortened: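 RUES2-GLR human pluripotent cells differentiated toward endoderm for 48 h, dosed twice at 24 h intervals (1 nM–200 uM, 10 points). Imaging gives % SOX17+ cells (intensity >5x BMAD above pluripotent control median); bidirectional fit versus 0.2% DMSO.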
# [4] = system: SRY-box transcription factor 2 (SOX2) Protein Expression, Deisenroth Lab, SOX2 (gene 6657); test: CCTE_Deisenroth_DEVTOX-GLR_legacy_Sox2: (Legacy) CCTE's DevTox GLR-Endo Assay Evaluation of SRY-box transcription factor 2 (SOX2) Protein Expression, Deisenroth Lab (AID 2284346)
# Procedure, shortened: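 RUES2-GLR human pluripotent cells seeded 24 h, then differentiated 48 h in defined media with two chemical doses 24 h apart (10-point, 1 nM–200 uM). Fixed, nuclear-stained, imaged; % Sox2+ cells (>5x BMAD over endoderm control median), DMSO-subtracted, fitted upward.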
# SERPINA7 (gene 6906) = test: CCTE_GLTED_hTBG: CCTE's human Thyroxine-binding Globulin (TBG) Inhibition Assay, Great Lakes Toxicology and Ecology Division (GLTED) Lab (AID 2284343; active = hit-call score of the fitted dose curve at least 0.9, where 1 is the maximum;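 also: active chemicals lower fluorescence versus DMSO baseline by displacing probe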)
# Procedure, shortened: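 hTBG + test chem, 2 h; ANSA probe displacement; fluorescence readout ex380/em475; DMSO = neg ctrl/baseline; cell-free.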
# [5] = CCTE_Deisenroth_5AR_NBTE_acceptor: CCTE's 5alpha-reductase NanoBRET Target Engagement Assay - Autofluorescence Screen, Deisenroth Lab (AID 2284321); details: actives raise or lower the signal;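 also: compound fluorescence in the acceptor channel under 460 nm excitation flags autofluorescence artifacts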
# Procedure, shortened: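 Chemicals diluted to a nominal 100 uM in DMSO were scanned at 460 nm excitation. Samples were read in three independent runs (n=3). Gain or loss of acceptor signal was fitted relative to DMSO.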
# SRD5A2 (gene 6716) = test: CCTE_Deisenroth_5AR_NBTE_ratio: CCTE's 5alpha-reductase NanoBRET Target Engagement Assay - Ratio, Deisenroth Lab (AID 2284322); details: actives raise or lower the signal
# Procedure, shortened: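 HEK293T transiently expressing SRD5A2-NanoLuc; cells exposed to chemical (8-point, 10 nM - 29.9 uM) for 5 h total, testosterone tracer added for final 2 h. NanoBRET acceptor/donor ratio (650/460 nm), bidirectional fit vs DMSO.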
# IYD (gene 389434) = test: CCTE_GLTED_hIYD: CCTE's human Iodotyrosine Deiodinase (xIYD) Inhibition Assay, Great Lakes Toxicology and Ecology Division (GLTED) Lab (AID 2284317; active = hit-call score of the fitted dose curve at least 0.9, where 1 is the maximum;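 also: cell-free human IYD enzyme made in baculovirus insect cells; iodide freed from monoiodotyrosine measured by cerium arsenite color change at 420 nm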)
# Procedure, shortened: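 Absorbance change at 420 nm from the iodide-catalysed cerium-arsenic reaction reports free iodide released by human IYD from monoiodotyrosine. Enzyme, substrate and chemical are incubated 3 h; loss of signal is fitted relative to DMSO baseline.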
# [6] = TAMU_PeakParms_SingleDonor1434_Asystole: Texas A&M University (TAMU) 1.5-hr Human Induced Pluripotent Stem Cell (iPSC)-derived Cardiomyocytes Calcium (Ca+2) Flux Assay for Cardiotoxicity: Asystole (quiescence of beating) (AID 2284328; active = hit-call score of the fitted dose curve at least 0.9, where 1 is the maximum)
# Procedure, shortened: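 Human iPSC-derived cardiomyocytes (donor 1434) were exposed to 0.2, 1, 10 and 100 uM compound in 0.5% DMSO for 90 min at 37C. Ca2+-dye fluorescence gave average peak frequency; POD is EC95, a 95% beat-rate drop versus DMSO.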
# [7] = CCTE_Mundy_HCI_iCellGluta_NOG_NeuronCount: CCTE's Neurite Outgrowth Assay in iCellGluta cells for Neuron Count, Mundy Lab (AID 2284340; active = hit-call score of the fitted dose curve at least 0.9, where 1 is the maximum;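 also: cells fixed about 48 h after compound addition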)
# Procedure, shortened: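 Neuron count read by automated high-content imaging of Hoechst 33342 and betaIII-tubulin/Alexa Fluor-488 labelling in human iPSC glutamatergic neurons. Activity fitted relative to DMSO.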
# [8] = CCTE_Mundy_HCI_iCellGluta_NOG_NeuriteCount: CCTE's Neurite Outgrowth Assay in iCellGluta cells for Neurite Count, Mundy Lab (AID 2284342; active = hit-call score of the fitted dose curve at least 0.9, where 1 is the maximum;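 also: chemical exposure about 48 hours starting 2 hours after plating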)
structure (smiles),measurement,setting,value
CC1(C)[C@@H]2CC[C@@]1(C)C(=O)C2,outcome,[1],inactive
same,outcome,[2],inactive
same,outcome,[3],inactive
same,outcome,[4],inactive
Oc1ccccc1Cc1ccccc1O,AC50,SERPINA7 (gene 6906),8.67 µM (active)
COc1cc(O)c(C(=O)c2ccccc2)cc1S(=O)(=O)O,AC50,SERPINA7 (gene 6906),29.8 µM (active)
O=C(OCCc1ccccc1)c1ccccc1,AC50,SERPINA7 (gene 6906),22.6 µM (active)
CCCCNS(=O)(=O)c1ccc(C)cc1,AC50,SERPINA7 (gene 6906),21.4 µM (active)
CCCCCCCCCCCC(=O)N(C)CC(=O)O,outcome,[5],inactive
same,outcome,SRD5A2 (gene 6716),inactive
CCCCCCCOC(=O)c1ccc(O)cc1,AC50,IYD (gene 389434),50.4 µM (active)
same,AC50,SERPINA7 (gene 6906),10.6 µM (active)
O=S(=O)(O)c1ccc(N=Nc2c(O)ccc3ccccc23)cc1,outcome,[5],inactive
same,AC50,SRD5A2 (gene 6716),26.6 µM (active)
same,AC50,SERPINA7 (gene 6906),19 µM (active)
O=c1c(O)c(-c2ccc(O)cc2O)oc2cc(O)cc(O)c12,AC50,IYD (gene 389434),144 µM (active)
CCCCCC[C@@H](O)C/C=C\CCCCCCCC(=O)OCC(O)CO (stereo partly drawn),AC50,SERPINA7 (gene 6906),26.9 µM (active)
CC1=NN(c2ccc(S(=O)(=O)O)cc2)C(=O)C1N=Nc1ccccc1 (stereo not drawn),outcome,[5],inactive
same,AC50,SRD5A2 (gene 6716),10 µM (active)
same,AC50,SERPINA7 (gene 6906),27.3 µM (active)
C=CCOC(=O)c1ccc(C(=O)OCC=C)c(C(=O)OCC=C)c1,outcome,[5],inactive
same,outcome,SRD5A2 (gene 6716),inactive
CCCCC(CC)COC(=O)/C=C/c1ccc(OC)cc1 (stereo not drawn),outcome,IYD (gene 389434),inactive
O=C(Oc1ccccc1)c1ccccc1O,AC50,SERPINA7 (gene 6906),2.52 µM (active)
CN(C)c1ccc2nc3ccc(=[N+](C)C)cc-3sc2c1,AC50,IYD (gene 389434),2.73 µM (active)
same,AC50,[5],10 µM (active)
same,AC50,SRD5A2 (gene 6716),2.95 µM (active)
O=C(OCc1ccccc1)c1ccc(O)cc1,outcome,[5],inactive
same,outcome,SRD5A2 (gene 6716),inactive
CC(CCC(=O)O)(c1ccc(O)cc1)c1ccc(O)cc1,AC50,SERPINA7 (gene 6906),37.7 µM (active)
CC(C)(C)NC(=O)[C@H]1CC[C@H]2[C@@H]3CC[C@H]4NC(=O)C=C[C@]4(C)[C@H]3CC[C@]12C,outcome,[5],inactive
same,AC50,SRD5A2 (gene 6716),0.00734 µM (active)
O=C(O)CCC(=O)O,outcome,[5],inactive
same,outcome,SRD5A2 (gene 6716),inactive
CCCCC/C=C\C/C=C\CCCCCCCC(=O)O,AC50,IYD (gene 389434),137 µM (active)
COC(=O)[C@H](Cc1ccccc1)NC(=O)[C@@H](N)CC(=O)O (H-Asp-Phe-OMe),outcome,[6],inactive
same,outcome,[7],inactive
same,outcome,[8],inactive
CCCCCCCCCCCCc1ccc(O)cc1,AC50,IYD (gene 389434),24 µM (active)
same,outcome,[5],inactive
same,outcome,SRD5A2 (gene 6716),inactive
same,AC50,SERPINA7 (gene 6906),6.15 µM (active)
C=C[C@@]1(C)CC(=O)[C@]2(O)[C@@]3(C)[C@@H](O)CCC(C)(C)[C@@H]3[C@H](O)[C@H](OC(C)=O)[C@@]2(C)O1,outcome,[5],inactive
same,outcome,SRD5A2 (gene 6716),inactive
CCOC(=O)C1=NOC(c2ccccc2)(c2ccccc2)C1,AC50,SERPINA7 (gene 6906),2.68 µM (active)
CCCCCCCCCC[N+](C)(CCCCCCCCCC)CCC[Si](OC)(OC)OC,AC50,IYD (gene 389434),77.2 µM (active)
same,AC50,[5],33.4 µM (active)
same,outcome,SRD5A2 (gene 6716),inactive

# — PubChem BioAssay (EPA / NIEHS)
